Measurements reported in PubChem BioAssay (Tox21).
Records with an inconclusive call do not appear. The source made the active and inactive calls. Calls follow the shape of the dose curve; as a rule, active = well fitted curve in the direction sought with a large enough effect in the repeat runs; inconclusive = weak or mixed curves; inactive = no such curve, though single readings can be large; an effect the other way counts as inactive or inconclusive.

Assays:
[1] = qHTS RealTime-Glo MT Cell Viability Assay in HepG2 cells - 40 hour (AID 1224870); also: nearly all actives have a fitted effect of over 50% in size
Outline: (§1)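 Real-time viability: cells seeded at 600 per well together with NanoLuc and cell-permeant prosubstrate, compounds added after 5 h incubation. Luminescence tracked at 0, 8, 16, 24, 32 and 40 h of exposure.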

[2] = A CellTox Green Cytotoxicity Assay to monitor cytotoxicity in HEK293 cells - 40 hour (AID 1224871); also: nearly all actives have a fitted effect of over 45% in size
Outline: (§2)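 Nonlytic real-time cytotoxicity: HEK293 + CellTox Green reagent plated, 5 h preincubation, pintool compound addition (23 nL in DMSO), 37 C for 40 h, fluorescence measured at successive time points.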

[3] = qHTS RealTime-Glo MT Cell Viability Assay in HEK293 cells - 16 hour (AID 1224872); also: top concentration of the series differs between compounds; nearly all actives have a fitted effect of over 50% in size
Outline: (§3)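 Quantitative high-throughput screen of the Tox21 10K library in HEK293: cells and RealTime-Glo reagents plated together, compound added at 5 h, luminescence monitored through 40 h at 37 C.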

[4] = qHTS RealTime-Glo MT Cell Viability Assay in HepG2 cells - 8 hour (AID 1224873); also: nearly all actives have a fitted effect of over 55% in size
Outline: as §1

[5] = qHTS RealTime-Glo MT Cell Viability Assay in HEK293 cells - 40 hour (AID 1224874); conditions: RealTime-Glo luminescence; max response: active compounds read low; also: nearly all actives have a fitted effect of over 50% in size
Outline: (§4)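 Cells were seeded together with NanoLuc luciferase and a prosubstrate that viable cells reduce to a luciferase substrate. After a 5 h incubation at 37 C/5% CO2, compounds were added and luminescence was measured repeatedly during 40 h of treatment.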

[6] = A CellTox Green Cytotoxicity Assay to monitor cytotoxicity in HEK293 cells - 24 hour (AID 1224875); also: series mostly up to about 77 µM; nearly all actives have a fitted effect of over 45% in size
Outline: as §2

[7] = qHTS RealTime-Glo MT Cell Viability Assay in HepG2 cells - 32 hour (AID 1224877); also: nearly all actives have a fitted effect of over 55% in size
Outline: (§5)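 Compound treatment began 5 h after plating HepG2 cells (600/well) with NanoLuc luciferase and prosubstrate. Plates stayed at 37 C for 40 h; luminescence was captured at six time points, 0 h through 40 h.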

[8] = A CellTox Green Cytotoxicity Assay to monitor cytotoxicity in HepG2 cells - 24 hour (AID 1224878); also: nearly all actives have a fitted effect of over 45% in size
Outline: (§6)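 Read-out is fluorescence of a cyanine dye excluded from live cells that stains DNA of dead HepG2 cells, with signal proportional to cytotoxicity. Plates were read at 0, 8, 16, 24, 32 and 40 h after compound addition.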

[9] = A CellTox Green Cytotoxicity Assay to monitor cytotoxicity in HepG2 cells - 40 hour (AID 1224879); also: nearly all actives have a fitted effect of over 40% in size
Outline: as §6

[10] = qHTS RealTime-Glo MT Cell Viability Assay in HEK293 cells - 0 hour (AID 1224880); also: top concentration of the series differs between compounds; nearly all actives have a fitted effect of over 45% in size
Outline: as §4

[11] = A CellTox Green Cytotoxicity Assay to monitor cytotoxicity in HEK293 cells - 32 hour (AID 1224881); also: nearly all actives have a fitted effect of over 40% in size
Outline: as §2

[12] = A CellTox Green Cytotoxicity Assay to monitor cytotoxicity in HepG2 cells - 0 hour (AID 1224882); also: nearly all actives have a fitted effect of over 35% in size
Outline: as §6

[13] = A CellTox Green Cytotoxicity Assay to monitor cytotoxicity in HepG2 cells - 32 hour (AID 1224883); also: nearly all actives have a fitted effect of over 50% in size
Outline: as §6

[14] = A CellTox Green Cytotoxicity Assay to monitor cytotoxicity in HEK293 cells - 8 hour (AID 1224884); also: nearly all actives have a fitted effect of over 35% in size
Outline: as §2

[15] = qHTS RealTime-Glo MT Cell Viability Assay in HepG2 cells - 16 hour (AID 1224885); also: nearly all actives have a fitted effect of over 50% in size
Outline: as §5

[16] = qHTS RealTime-Glo MT Cell Viability Assay in HEK293 cells - 24 hour (AID 1224886)
Outline: as §3

[17] = qHTS RealTime-Glo MT Cell Viability Assay in HEK293 cells - 8 hour (AID 1224887)
Outline: as §4

[18] = A CellTox Green Cytotoxicity Assay to monitor cytotoxicity in HEK293 cells - 16 hour (AID 1224888); also: nearly all actives have a fitted effect of over 35% in size
Outline: as §2

[19] = qHTS RealTime-Glo MT Cell Viability Assay in HepG2 cells - 0 hour (AID 1224889); also: nearly all actives have a fitted effect of over 50% in size
Outline: as §5

[20] = A CellTox Green Cytotoxicity Assay to monitor cytotoxicity in HepG2 cells - 16 hour (AID 1224876); also: nearly all actives have a fitted effect of over 45% in size
Outline: as §6
% is scaled to controls: 0 for no effect and ±100 for the full control effect.

CCCN1C[C@H](CSC)C[C@@H]2c3cccc4[nH]cc(c34)C[C@H]21
inactive: outcome [1] | Potency [2] | Potency [3] | outcome [4] | max response [5] -0.0801% | outcome [6] | outcome [7] | outcome [8] | Potency [9] | Potency [10] | Potency [11] | outcome [12] | Potency [13] | Potency [14] | outcome [15] | Potency [16] | Potency [17] | outcome [18] | Potency [19]

CC(C(=O)O)c1ccc2c(c1)CC(=O)c1ccccc1S2 (stereo not given)
inactive: outcome [1] | Potency [2] | Potency [3] | outcome [4] | max response [5] -2.02% | outcome [6] | outcome [20] | outcome [8] | Potency [9] | Potency [11] | outcome [12] | Potency [13] | Potency [14] | outcome [15] | Potency [16] | outcome [18] | Potency [19]

COCCOCCOCCOCCOCCO
inactive: outcome [1] | Potency [2] | Potency [3] | outcome [4] | max response [5] 0.969% | outcome [6] | outcome [20] | outcome [8] | Potency [9] | Potency [10] | Potency [11] | outcome [12] | Potency [13] | Potency [14] | outcome [15] | Potency [16] | outcome [18] | Potency [19]

COc1ccc(C2CNC(=O)C2)cc1OC1CCCC1 (stereo not given)
inactive: outcome [1] | Potency [2] | Potency [3] | outcome [4] | max response [5] -17.5% | outcome [6] | outcome [20] | outcome [8] | Potency [9] | Potency [10] | Potency [11] | outcome [12] | Potency [13] | Potency [14] | outcome [15] | Potency [16] | Potency [17] | outcome [18] | Potency [19]

C=C(C)C1CCC(C)(O)CC1 (stereo not given)
inactive: outcome [1] | Potency [2] | Potency [3] | outcome [4] | outcome [6] | outcome [20] | outcome [7] | outcome [8] | Potency [9] | Potency [10] | Potency [11] | outcome [12] | Potency [13] | Potency [14] | outcome [15] | Potency [16] | Potency [17] | outcome [18] | Potency [19]

CC(=C(CCOC(=O)C(C)C)SSC(CCOC(=O)C(C)C)=C(C)N(C=O)Cc1cnc(C)nc1N)N(C=O)Cc1cnc(C)nc1N
inactive: outcome [1] | Potency [2] | Potency [3] | outcome [4] | max response [5] 3.74% | outcome [6] | Potency [10] | Potency [11] | Potency [14] | outcome [15] | Potency [16] | Potency [17] | outcome [18] | Potency [19]

CC(C)CCCCOC(=O)c1ccccc1C(=O)OCCCCC(C)C
inactive: outcome [1] | Potency [2] | Potency [3] | outcome [4] | max response [5] -1.41% | outcome [6] | outcome [7] | outcome [8] | Potency [9] | Potency [10] | Potency [11] | outcome [12] | Potency [13] | Potency [14] | outcome [15] | Potency [16] | Potency [17] | outcome [18] | Potency [19]

O=C(O)c1cc(Br)c(O)c(Br)c1
inactive: outcome [1] | Potency [2] | Potency [3] | outcome [4] | max response [5] -4.67% | outcome [6] | outcome [8] | Potency [9] | Potency [10] | Potency [11] | outcome [12] | Potency [13] | Potency [14] | outcome [15] | Potency [16] | Potency [17] | outcome [18] | Potency [19]

Nc1cccc(O)c1
inactive: outcome [1] | Potency [2] | Potency [3] | outcome [4] | max response [5] 3.53% | outcome [6] | outcome [20] | outcome [8] | Potency [9] | Potency [11] | outcome [12] | Potency [13] | Potency [14] | outcome [15] | Potency [16] | outcome [18] | Potency [19]

CCCCCCCCCCl
inactive: outcome [1] | Potency [2] | Potency [3] | outcome [4] | max response [5] -0.474% | outcome [6] | outcome [7] | outcome [8] | Potency [9] | Potency [10] | Potency [11] | outcome [12] | Potency [13] | Potency [14] | outcome [15] | Potency [16] | Potency [17] | outcome [18] | Potency [19]

CC(=O)c1ccc2c(c1)Cc1ccccc1-2
inactive: outcome [1] | Potency [2] | Potency [3] | outcome [4] | max response [5] -0.213% | outcome [6] | outcome [20] | Potency [9] | Potency [10] | Potency [11] | outcome [12] | Potency [13] | Potency [14] | outcome [15] | Potency [16] | Potency [17] | outcome [18] | Potency [19]

Nc1ccc([N+](=O)[O-])c(N)c1
inactive: outcome [1] | Potency [2] | Potency [3] | outcome [4] | outcome [6] | outcome [7] | outcome [8] | Potency [9] | Potency [10] | Potency [11] | outcome [12] | Potency [13] | Potency [14] | outcome [15] | Potency [16] | Potency [17] | outcome [18] | Potency [19]

CNC(=O)[C@H]1O[C@@H](n2cnc3c(NCc4cc(Cl)ccc4OCc4cc(C)no4)ncnc32)[C@H](O)[C@@H]1N
inactive: outcome [1] | Potency [2] | Potency [3] | outcome [4] | outcome [6] | outcome [20] | outcome [7] | outcome [8] | Potency [9] | Potency [10] | Potency [11] | outcome [12] | Potency [13] | Potency [14] | outcome [15] | Potency [16] | outcome [18] | Potency [19]

CCn1ccc(NS(=O)(=O)c2ccc(N)cc2)nc1=O
inactive: outcome [1] | Potency [2] | Potency [3] | outcome [4] | outcome [6] | outcome [20] | outcome [7] | outcome [8] | Potency [9] | Potency [10] | Potency [11] | outcome [12] | Potency [13] | Potency [14] | outcome [15] | Potency [16] | Potency [19]

CCCOC(OCCC)OCCC
inactive: outcome [1] | Potency [2] | Potency [3] | outcome [4] | outcome [6] | outcome [20] | outcome [7] | outcome [8] | Potency [9] | Potency [11] | outcome [12] | Potency [13] | Potency [14] | outcome [15] | Potency [16] | Potency [17] | outcome [18] | Potency [19]

CC(C)CC(=O)O
inactive: outcome [1] | Potency [2] | Potency [3] | outcome [4] | outcome [6] | outcome [7] | outcome [8] | Potency [9] | Potency [10] | Potency [11] | outcome [12] | Potency [13] | Potency [14] | outcome [15] | Potency [16] | Potency [17] | outcome [18] | Potency [19]

CCCCCCN
inactive: outcome [1] | Potency [2] | Potency [3] | outcome [4] | outcome [6] | outcome [8] | Potency [9] | Potency [11] | outcome [12] | Potency [13] | Potency [14] | outcome [15] | Potency [16] | Potency [17] | outcome [18] | Potency [19]

CC(C)NCC(O)COc1ccc(COCCOC(C)C)cc1 (stereo not given)
inactive: outcome [1] | Potency [2] | Potency [3] | max response [5] 3.86% | outcome [6] | outcome [20] | outcome [7] | outcome [8] | Potency [9] | Potency [10] | Potency [11] | outcome [12] | Potency [13] | Potency [14] | outcome [15] | Potency [16] | Potency [17] | outcome [18] | Potency [19]

CC(C)C(=O)OCc1cccc(OC(=O)[C@@H]2N3C(=O)[C@@H](NC(=O)Cc4ccccc4)[C@H]3SC2(C)C)c1
inactive: outcome [1] | Potency [2] | Potency [3] | max response [5] 0.269% | outcome [6] | outcome [20] | outcome [7] | outcome [8] | Potency [9] | Potency [10] | Potency [11] | outcome [12] | Potency [13] | Potency [14] | outcome [15] | Potency [16] | Potency [17] | outcome [18] | Potency [19]
